In the library only some 2.1% were active in any assay of this set; here they are far more common.
Abeta yeast res = restores growth of yeast expressing A-beta42 peptide. yeast expressing A-beta42, growth rescue, OD600, 48 h; response scale: 0% DMSO, 100% iron-clioquinol control. Potency, µM (doses to about 46.1 µM), hits mostly activators. 410,000 compounds, 0.063% hits; further: nearly all actives have a fitted effect of over 55% in size
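Yeast A-beta toxicity model in growth medium with pinned compounds, 48 h at 30 C; growth read as absorbance at 600 nm. Normalized to FeCl3/clioquinol equimolar mix (positive) and DMSO (negative).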
aSyn yeast inh = inhibitors of alpha-synuclein toxicity in yeast. 370,000 compounds, 0.14% hits. AID 652106. Potency, µM (doses to about 46.1 µM), without a hit: at the top dose growth rescue (activation), hits mostly activators. Yeast expressing alpha-synuclein, growth rescue, BacTiter-Glo, 24 h; further: % of control where 0% means no effect; nearly all actives have a fitted effect of over 65% in size
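Readout is rescue of growth in alpha-synuclein-expressing yeast, so inhibitors of toxicity appear as activators. Growth after 24 hr at 30 deg C in galactose medium is quantified by luminescence.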
FUS suppressor = FUS proteinopathy suppression in yeast. 390,000 compounds, 0.24% hits. Potency, µM (series often up to 76.6 µM), hits mostly activators. S. cerevisiae FUS-expressing, growth rescue, OD600, 24 h;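 further: plate controls were DMSO vehicle for no effect and reference control for full effect; nearly all actives have a fitted effect of over 55% in size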
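Toxicity suppression screen in FUS-yeast. Cells induced with 2% galactose, starting OD 0.005, treated 24hr at 30C with compounds at multiple final concentrations; growth by OD600.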
TDP-43 yeast inh = inhibitors of TDP-43 toxicity in yeast | TDP-43 expressing yeast growth rescue, BacTiter-Glo, 24 h | Potency, µM (top dose mostly 46.1 µM), without a hit: at the top dose growth rescue (activation), usual class: activators | 410,000 compounds, 1.8% hits | AID 652104; further: % of control where 0% means no effect; nearly all actives have a fitted effect of over 50% in size
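Cell-based yeast growth screen: TDP-43 expression induced in galactose, inoculum OD600=0.02 after raffinose pregrowth to mid-log. Read-out BacTiter-Glo luminescence at 24 hr, 30 deg C; inhibition of toxicity seen as signal increase.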
Numbers without * were called inactive; i = inactive; ? = inconclusive; / = no result given; [ ] = remark or other dose. The call rests on the fitted dose curve; in most records, active means well fitted curve in the direction sought with a large enough effect; inconclusive means small, poorly fitted or top-dose-only effect, or another doubt; inactive means no such curve, though single readings can be large; an effect the other way counts as inactive or inconclusive. Potency means the concentration at half of the fitted maximal effect.

SMILES	Abeta yeast res	aSyn yeast inh	FUS suppressor	TDP-43 yeast inh
Cc1ccn2c(C=O)c(-c3ccc(F)cc3)c(C=O)c2c1	i	-8.5%	i	20µM*
O=C1c2ccccc2[C@@H]2Cc3csc[n+]3[C@H]12	i	1.8%	i	20.2%
O=C(O)c1ccc(N2N=C(c3ccccc3)CC2c2ccccc2)cc1 (stereo not drawn)	i	0.0%	i	12.6µM*
Nc1ccc2nc(SCC(=O)c3ccccc3)sc2c1	i	-25.2%	i	?
O=C(CCc1c[nH]c2ccccc12)OCc1ccc(Br)cc1	i	3.3%	i	12.6µM*
COc1cccc(-c2cnc3c(NC=O)cc(-c4ccccc4Oc4ccccc4)cn23)c1	i	?	?	35.5µM*
O=C(NC(=S)Nc1cccc2cccnc12)c1ccccc1	i	0.1%	i	14.7%
Cc1cccc(NC(=O)CC2C(=O)OCCN2Cc2ccccc2)c1 (stereo not drawn)	i	/	i	14.1µM*
COc1ccc(S(=O)(=O)N2CCC(Oc3ccc(-n4cnnn4)cc3)CC2)cc1OC	i	/	i	21.4%
CCCC1NC(=O)c2cccnc2-n2c1nc1ccc(OC)cc1c2=O (stereo not drawn)	i	-7.2%	i	3.0%
Cc1cc2oc(=O)cc(-c3ccccc3)c2c(C)c1-c1ccc(O)cc1	i	-54.4%	?	14.1µM*
CC(=O)c1cccc(NC(=O)C2CCCN2S(=O)(=O)c2ccccc2C(F)(F)F)c1 (stereo not drawn)	i	-6.5%	i	13.0%
Cc1c(C(=O)NCc2ccccc2Cl)sc2ncnc(N(C)C3CCCCC3)c12	i	/	i	?
O=C(NCc1ccccc1)C1C(c2ccc3c(c2)OCO3)=Nc2ccccc2N1C(=O)c1ccccc1 (stereo not drawn)	i	-0.6%	i	12.6µM*
O=C1OCC(c2ccccc2)=C1c1ccccc1	i	-1.6%	i	17.8µM*
Cc1cc2nccc(-c3ccncc3)n2n1	i	0.0%	i	5.6%
O=C(C1CCCN(S(=O)(=O)c2ccc(Br)s2)C1)N1CCN(c2ccc(F)cc2)CC1 (stereo not drawn)	i	/	i	-9.7%
O=C(CS(=O)(=O)c1cccc2nsnc12)N1CCN(c2ccccc2F)CC1	i	/	i	6.4%
COCc1c(C(=O)NCC2COc3ccccc3O2)oc2ccccc12 (stereo not drawn)	i	0.8%	i	31.6µM*
Cc1ccc2c(c1)-c1c(cnn1CC(=O)N1CCN(c3ccccc3F)CC1)CO2	i	/	i	20µM*
CCOC(=O)[C@H]1[C@H]2COc3ccc(Cl)cc3[C@@H]2N2C(=O)c3cc(Cl)ccc3NC(=O)[C@@]12C	3.55µM*	-4.7%	i	7.8%
c1ccc(-c2cn(-c3ccccc3)c3ncnc(N4CCCCC4)c23)cc1	i	-0.8%	i	17.8µM*
O=C(O)Cc1ccc(NC(=S)Nc2cccc(Cl)c2Cl)cc1	i	11.7%	?	-9.1%
COC(=O)/C=C1\OC(C2CC2)c2ccccc21 (stereo not drawn)	i	-9.1%	i	28.2µM*
COc1cccc(NC(=O)C2CC(=O)N(c3ccc(Br)cc3)C2)c1 (stereo not drawn)	i	8.1%	i	3.2%
SMILES	Abeta yeast res	aSyn yeast inh	FUS suppressor	TDP-43 yeast inh
CCOc1ccc(CCNC(=O)Cn2nc(C)n3cccc3c2=O)cc1OCC	i	8.1%	i	8.6%
O=C(Cc1csc2ccccc12)NCc1ccc(F)cc1	i	/	i	12.6µM*
Cc1cc(OC(C)C(=O)N2CCC(c3nc4ccccc4o3)CC2)ccc1Cl (stereo not drawn)	i	/	?	25.1µM*
O=C(COc1ccccc1)N1CCN(c2ncccn2)CC1	i	5.8%	i	5.6%
CC(=O)CSc1nnc2cc(C)c3ccccc3n12	i	-4.2%	i	-0.9%
COc1ccc(Cl)cc1NC(=O)NCCn1c(=O)oc2ccc(C)cc21	i	/	i	25.1%
C[C@H](NC(=O)c1ccco1)C(=O)Nc1nc(-c2ccccn2)cs1	i	-3.3%	/	15.5%
O=C(c1ccc2c(c1)OCO2)c1cn(Cc2ccc(Cl)cc2)c2ccc(F)cc2c1=O	i	/	?	20.8%
Cc1cc(OC(=O)c2ccc(C(C)(C)C)cc2)c([N+](=O)[O-])c(=O)[nH]1	i	8.7%	i	15.8µM*
Cc1cccc(-n2ccnc2SCC(=O)Nc2nccs2)c1	i	-1.2%	i	22.2%
O=C(CN1C(=O)c2cccnc2Sc2ccccc21)Nc1cc(F)ccc1F	i	/	i	14.8%
O=C(CN1C(=O)CCSc2ccccc21)Nc1ccc(Cl)c(Cl)c1	/	/	i	/
CCC(C)c1ccc(NC(=O)C2CCCN(c3ncccn3)C2)cc1 (stereo not drawn)	i	/	i	12.6µM*
CC/C(=N\NC(=O)c1nnn(-c2nonc2N)c1-c1cccc(OC)c1)c1ccc(C)cc1	i	-10.5%	i	-4.3%
Cc1cccc(C)c1OCC(=O)NNC(=S)NC(=O)C1CC1	i	-8.7%	i	?
CC(C)(C)NC(=O)C(c1cccc2ccccc12)n1c(=O)c(-c2ccco2)nc2ccccc21 (stereo not drawn)	i	?	?	17.4%
O=C(NC(=S)Nc1cccc2cccnc12)c1cccs1	i	15.8µM*	i	12.9%
O=S(=O)(Nc1cccc(-c2ccc(N3CCOCC3)nn2)c1)c1ccc(F)c(C(F)(F)F)c1	i	/	?	-5.8%
Cc1cccc(-c2nc(CN3CCCC(C(=O)N4CCN(c5cc(Cl)ccc5C)CC4)C3)c(C)o2)c1 (stereo not drawn)	i	/	?	-5.7%
CCc1c(C)c2ccc3c(c2oc1=O)CN(Cc1ccccc1)CO3	i	4.47µM*	i	-7.1%
COc1cc(-c2cc3nc(NCc4cccs4)ccn3n2)cc(OC)c1OC	i	-21.5%	i	35.5µM*
CCOC(=O)[C@]12CCCC=C1N(Cc1ccc3c(c1)OCO3)C(=O)[C@H](CC(=O)N1CCN(C(=O)C3CC3)CC1)C2	i	-7.2%	i	11.2%
O=C(c1cccc(F)c1)N1CCC(c2nc3ccccc3s2)CC1	i	4.4%	i	12.6µM*
Cc1ccc2c(c1)-c1ccccc1S(=O)(=O)N2	i	12.6µM*	/	?
O=C(N/N=C/c1ccc(OCc2ccccc2)cc1)c1cc[n+](Cc2ccccc2)cc1	i	2.2%	i	20µM*
SMILES	Abeta yeast res	aSyn yeast inh	FUS suppressor	TDP-43 yeast inh
CC12CC3CC(C)(C1)CC(Nc1nc(N4CCOCC4)nc4ccccc14)(C3)C2	i	8.7%	i	20µM*
O=C(COC(=O)c1ccc([N+](=O)[O-])o1)Nc1ccc(N2CCOCC2)cc1	i	-20.8%	i	?
O=C(O)c1cccc(-c2csc(C(O)c3ccc(F)c(F)c3)n2)c1 (stereo not drawn)	i	-2.8%	i	?
Cc1ccc(NC(=O)COc2ccccc2)cc1Cl	i	-5.8%	i	?
COc1cccc(-c2cc3nc(-c4ccccc4)cc(N4CCC5(CC4)OCCO5)n3n2)c1	i	-16.0%	i	15.8µM*
Cc1cc(N2CCN(c3ccccc3F)CC2)n2cnnc2n1	i	/	i	?
CCOc1cc(N2CCOCC2)c(OCC)cc1NC(=O)COC(=O)CCOc1ccc(C(C)(C)C)cc1	i	22.2%	i	22.4µM*

Compound activity as filed in PubChem BioAssay.
